Holding throughout (assay): DAPPL (digital affinity profiling via proximity ligation, sequencing); 10 mM Tris-HCl pH 7.5, 50 mM NaCl, 1 mM DTT, 4% glycerol, room temperature, 30 min; GST-TFs on glutathione beads, 16-mer random dsDNA library, 0.1% formaldehyde crosslink after washing; high values mean tight binding
For one assay, the target named is T1, FEV (Homo sapiens, UniProt Q99581 1-238).
T1 sequence: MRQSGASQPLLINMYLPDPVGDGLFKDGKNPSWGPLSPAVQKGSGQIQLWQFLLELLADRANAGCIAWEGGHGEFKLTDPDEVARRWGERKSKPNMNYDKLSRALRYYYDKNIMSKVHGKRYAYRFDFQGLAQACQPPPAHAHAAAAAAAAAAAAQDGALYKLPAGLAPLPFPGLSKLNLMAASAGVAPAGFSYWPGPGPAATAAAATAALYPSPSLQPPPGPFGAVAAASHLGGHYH
The following applies: protein: recombinant; tags: N-terminal GST; dsDNA, one strand shown. A digest of the protocol:
(§1)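 Binding signal is each hexamer's read frequency for a factor divided by its frequency in the tag-only sample. The factors were GST-fused human transcription factors from yeast, captured on glutathione beads, DNA-barcoded and pooled with that sample. Pools were incubated with 200 nmole of a random double-stranded 16-mer DNA library in Tris/NaCl/DTT/glycerol buffer at room temperature for 30 min, then washed, crosslinked with 0.1% formaldehyde, proximity-ligated with BsaI/T4 ligase (1 h, 37 °C), PCR-amplified and sequenced on an Illumina NextSeq500.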

The next assay deals with ETV5 (Homo sapiens, UniProt P41161 1-510). The following applies: protein: recombinant; tags: N-terminal GST; dsDNA, one strand shown. A digest of the protocol:
as §1

The target of a further assay is HSF1 (Homo sapiens, UniProt Q00613 1-529). The following applies: protein: recombinant; tags: N-terminal GST; chain copies: 3; dsDNA, one strand shown. Summed up: as §1
A further assay concerns the target T2, SPIC (Homo sapiens, UniProt Q8N5J4 1-248).
T2 sequence: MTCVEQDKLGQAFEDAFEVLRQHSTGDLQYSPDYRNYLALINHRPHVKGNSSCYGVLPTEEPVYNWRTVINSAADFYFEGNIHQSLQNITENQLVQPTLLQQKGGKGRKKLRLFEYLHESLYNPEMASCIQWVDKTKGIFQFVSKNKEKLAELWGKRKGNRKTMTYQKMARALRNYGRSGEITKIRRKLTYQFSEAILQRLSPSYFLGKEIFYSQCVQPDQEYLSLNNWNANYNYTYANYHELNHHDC
As to conditions: protein: recombinant; tags: N-terminal GST; dsDNA, one strand shown. Summed up:
as §1

In the next assay the target is ELF4 (Homo sapiens, UniProt Q99607 1-663). The following applies: protein: recombinant; tags: N-terminal GST; dsDNA, one strand shown. A digest of the protocol: as §1
The target of another assay is T3, ELK4 (Homo sapiens, UniProt P28324-2 1-405).
T3 sequence: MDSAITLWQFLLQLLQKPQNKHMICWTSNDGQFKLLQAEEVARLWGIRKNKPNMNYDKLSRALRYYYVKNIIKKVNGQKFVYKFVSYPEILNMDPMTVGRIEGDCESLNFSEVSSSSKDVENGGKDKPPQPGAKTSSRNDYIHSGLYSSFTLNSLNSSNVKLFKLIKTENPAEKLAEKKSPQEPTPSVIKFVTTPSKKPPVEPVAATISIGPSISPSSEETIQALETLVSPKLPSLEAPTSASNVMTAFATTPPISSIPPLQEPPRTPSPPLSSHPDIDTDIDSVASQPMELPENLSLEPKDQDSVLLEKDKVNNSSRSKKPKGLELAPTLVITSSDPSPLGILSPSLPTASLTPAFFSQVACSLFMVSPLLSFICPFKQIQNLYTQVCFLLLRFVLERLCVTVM
The following applies: protein: recombinant; tags: N-terminal GST; dsDNA, one strand shown. A digest of the protocol: as §1

For a further assay, the target named is T4, ETV2 (Homo sapiens, UniProt O00321 1-342).
T4 sequence: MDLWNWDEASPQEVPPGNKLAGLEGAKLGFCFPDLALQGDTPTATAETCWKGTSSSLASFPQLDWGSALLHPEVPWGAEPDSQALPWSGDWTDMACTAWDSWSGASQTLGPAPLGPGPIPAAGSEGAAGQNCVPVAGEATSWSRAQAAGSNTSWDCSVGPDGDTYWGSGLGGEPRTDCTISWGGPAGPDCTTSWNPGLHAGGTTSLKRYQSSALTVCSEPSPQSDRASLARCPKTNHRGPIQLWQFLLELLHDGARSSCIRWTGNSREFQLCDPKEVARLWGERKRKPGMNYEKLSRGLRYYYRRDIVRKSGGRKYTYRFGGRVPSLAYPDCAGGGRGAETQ
The following applies: protein: recombinant; tags: N-terminal GST; dsDNA, one strand shown. Summed up:
as §1

In the next assay the target is T5, ELF3 (Homo sapiens, UniProt P78545 1-371).
T5 sequence: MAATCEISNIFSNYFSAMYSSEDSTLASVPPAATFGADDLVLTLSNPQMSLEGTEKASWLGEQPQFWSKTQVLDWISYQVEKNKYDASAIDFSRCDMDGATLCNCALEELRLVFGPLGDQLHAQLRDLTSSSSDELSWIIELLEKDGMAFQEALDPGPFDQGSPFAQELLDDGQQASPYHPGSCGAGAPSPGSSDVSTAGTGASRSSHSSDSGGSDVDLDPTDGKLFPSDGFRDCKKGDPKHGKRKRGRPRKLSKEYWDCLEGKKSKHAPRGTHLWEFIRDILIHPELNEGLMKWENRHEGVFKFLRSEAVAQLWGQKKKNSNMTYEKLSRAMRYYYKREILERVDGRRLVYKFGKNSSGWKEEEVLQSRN
The following applies: protein: recombinant; tags: N-terminal GST; dsDNA, one strand shown. Summed up: as §1

For another assay, the target named is CRX (Homo sapiens, UniProt O43186 1-299). As to conditions: protein: recombinant; tags: N-terminal GST; dsDNA, one strand shown. A digest of the protocol: as §1
The next assay deals with ETV1 (Homo sapiens, UniProt P50549 1-477). As to conditions: protein: recombinant; tags: N-terminal GST; dsDNA, one strand shown. A digest of the protocol: as §1
In another assay the target is T6, ERF (Homo sapiens, UniProt P50548 1-548).
T6 sequence: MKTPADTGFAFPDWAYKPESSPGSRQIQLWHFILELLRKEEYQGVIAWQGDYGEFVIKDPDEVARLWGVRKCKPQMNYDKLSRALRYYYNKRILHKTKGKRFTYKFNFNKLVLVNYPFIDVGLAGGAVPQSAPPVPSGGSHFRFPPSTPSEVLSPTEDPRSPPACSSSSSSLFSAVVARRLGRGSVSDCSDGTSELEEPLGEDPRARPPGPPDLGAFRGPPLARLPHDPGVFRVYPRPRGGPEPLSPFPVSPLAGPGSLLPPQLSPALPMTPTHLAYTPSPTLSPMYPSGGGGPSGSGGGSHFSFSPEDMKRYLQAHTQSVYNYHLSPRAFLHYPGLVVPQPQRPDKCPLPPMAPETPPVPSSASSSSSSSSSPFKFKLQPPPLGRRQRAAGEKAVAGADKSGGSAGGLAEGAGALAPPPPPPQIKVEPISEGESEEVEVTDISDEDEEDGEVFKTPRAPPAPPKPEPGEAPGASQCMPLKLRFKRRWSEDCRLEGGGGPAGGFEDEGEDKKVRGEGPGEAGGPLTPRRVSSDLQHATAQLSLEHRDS
The following applies: protein: recombinant; tags: N-terminal GST; dsDNA, one strand shown. Summed up:
as §1

Another assay concerns the target T7, ETV3L (Homo sapiens, UniProt Q6ZN32 1-361).
T7 sequence: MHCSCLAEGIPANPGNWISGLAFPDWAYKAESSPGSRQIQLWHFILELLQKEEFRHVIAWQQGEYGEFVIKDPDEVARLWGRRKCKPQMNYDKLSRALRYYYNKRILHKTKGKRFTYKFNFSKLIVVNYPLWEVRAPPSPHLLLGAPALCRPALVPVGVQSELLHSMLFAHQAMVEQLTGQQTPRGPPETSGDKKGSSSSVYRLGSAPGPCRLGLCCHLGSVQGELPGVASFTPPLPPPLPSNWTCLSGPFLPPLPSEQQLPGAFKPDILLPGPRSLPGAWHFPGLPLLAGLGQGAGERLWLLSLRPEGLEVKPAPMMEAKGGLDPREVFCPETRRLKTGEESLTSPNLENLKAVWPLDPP
As to conditions: protein: recombinant; tags: N-terminal GST; dsDNA, one strand shown. A digest of the protocol: as §1

The next assay deals with T8, ETS2 (Homo sapiens, UniProt P15036 1-469).
T8 sequence: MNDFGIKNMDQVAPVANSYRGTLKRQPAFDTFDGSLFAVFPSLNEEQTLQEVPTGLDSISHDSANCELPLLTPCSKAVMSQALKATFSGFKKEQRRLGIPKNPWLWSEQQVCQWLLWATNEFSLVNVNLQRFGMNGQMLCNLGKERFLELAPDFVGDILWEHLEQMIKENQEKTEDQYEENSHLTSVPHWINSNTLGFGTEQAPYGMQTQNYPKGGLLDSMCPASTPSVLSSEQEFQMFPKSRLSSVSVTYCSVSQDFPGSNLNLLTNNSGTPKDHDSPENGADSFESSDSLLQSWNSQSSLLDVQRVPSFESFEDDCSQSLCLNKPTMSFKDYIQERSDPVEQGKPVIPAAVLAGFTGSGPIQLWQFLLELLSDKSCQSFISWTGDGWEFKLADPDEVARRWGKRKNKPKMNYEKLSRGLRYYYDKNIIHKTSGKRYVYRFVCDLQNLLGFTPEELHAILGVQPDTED
As to conditions: protein: recombinant; tags: N-terminal GST; dsDNA, one strand shown. A digest of the protocol:
as §1

In the next assay the target is T9, SPDEF (Homo sapiens, UniProt O95238 1-335).
T9 sequence: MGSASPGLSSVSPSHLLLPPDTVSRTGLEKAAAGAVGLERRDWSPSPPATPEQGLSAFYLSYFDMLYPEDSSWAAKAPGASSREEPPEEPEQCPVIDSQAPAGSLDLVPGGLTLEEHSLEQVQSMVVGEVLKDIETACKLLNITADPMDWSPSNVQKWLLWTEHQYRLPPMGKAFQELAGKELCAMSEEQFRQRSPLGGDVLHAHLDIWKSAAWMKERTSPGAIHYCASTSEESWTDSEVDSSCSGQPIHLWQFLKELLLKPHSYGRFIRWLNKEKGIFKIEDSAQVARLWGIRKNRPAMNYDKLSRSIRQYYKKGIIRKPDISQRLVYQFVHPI
The following applies: protein: recombinant; tags: N-terminal GST; dsDNA, one strand shown. A digest of the protocol: as §1

Another assay addresses T10, ETV7 (Homo sapiens, UniProt Q9Y603 1-341).
T10 sequence: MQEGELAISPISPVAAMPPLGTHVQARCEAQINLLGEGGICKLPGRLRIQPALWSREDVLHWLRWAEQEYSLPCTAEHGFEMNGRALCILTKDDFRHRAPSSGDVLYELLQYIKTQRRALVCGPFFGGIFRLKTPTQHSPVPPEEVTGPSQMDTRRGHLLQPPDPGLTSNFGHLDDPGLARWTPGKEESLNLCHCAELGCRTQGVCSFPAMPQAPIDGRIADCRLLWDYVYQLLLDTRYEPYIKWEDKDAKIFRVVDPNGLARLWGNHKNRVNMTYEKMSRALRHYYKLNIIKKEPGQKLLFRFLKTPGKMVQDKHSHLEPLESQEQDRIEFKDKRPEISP
The following applies: protein: recombinant; tags: N-terminal GST; dsDNA, one strand shown. A digest of the protocol: as §1

A further assay deals with T11, ELF5 (Homo sapiens, UniProt Q9UKW6-2 1-255).
T11 sequence: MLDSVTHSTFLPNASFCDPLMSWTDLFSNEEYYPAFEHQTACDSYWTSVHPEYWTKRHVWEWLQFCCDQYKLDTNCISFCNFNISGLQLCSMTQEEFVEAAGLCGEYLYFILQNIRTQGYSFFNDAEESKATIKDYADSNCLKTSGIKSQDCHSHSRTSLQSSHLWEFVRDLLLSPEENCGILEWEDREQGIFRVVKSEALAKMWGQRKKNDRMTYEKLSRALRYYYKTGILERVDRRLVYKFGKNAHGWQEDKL
As to conditions: protein: recombinant; tags: N-terminal GST; dsDNA, one strand shown. A digest of the protocol:
as §1

The target of the next assay is T12, ETV3 (Homo sapiens, UniProt P41162-2 1-143).
T12 sequence: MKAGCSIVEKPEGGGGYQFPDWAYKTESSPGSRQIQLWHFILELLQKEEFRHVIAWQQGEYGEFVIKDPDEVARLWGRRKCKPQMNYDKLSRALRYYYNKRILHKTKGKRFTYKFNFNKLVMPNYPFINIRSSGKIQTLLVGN
The following applies: protein: recombinant; tags: N-terminal GST; dsDNA, one strand shown. Summed up:
as §1

The target in another assay is ETV6 (Homo sapiens, UniProt P41212 1-452). As to conditions: protein: recombinant; tags: N-terminal GST; dsDNA, one strand shown. A digest of the protocol:
as §1

ETV6, sequence (P41212 whole entry): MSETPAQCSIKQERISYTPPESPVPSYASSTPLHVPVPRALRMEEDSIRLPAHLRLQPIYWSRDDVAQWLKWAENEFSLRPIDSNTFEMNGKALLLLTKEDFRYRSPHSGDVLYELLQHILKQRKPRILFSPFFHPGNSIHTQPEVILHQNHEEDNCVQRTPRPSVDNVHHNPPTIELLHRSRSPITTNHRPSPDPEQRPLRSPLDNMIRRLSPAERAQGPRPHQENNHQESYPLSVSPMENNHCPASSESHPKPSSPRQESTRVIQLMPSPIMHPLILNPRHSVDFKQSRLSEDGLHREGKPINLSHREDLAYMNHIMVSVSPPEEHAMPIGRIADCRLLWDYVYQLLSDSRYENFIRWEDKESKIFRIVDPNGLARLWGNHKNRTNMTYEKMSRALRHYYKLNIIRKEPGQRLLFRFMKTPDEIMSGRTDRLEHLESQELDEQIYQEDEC
CRX, sequence (O43186 whole entry): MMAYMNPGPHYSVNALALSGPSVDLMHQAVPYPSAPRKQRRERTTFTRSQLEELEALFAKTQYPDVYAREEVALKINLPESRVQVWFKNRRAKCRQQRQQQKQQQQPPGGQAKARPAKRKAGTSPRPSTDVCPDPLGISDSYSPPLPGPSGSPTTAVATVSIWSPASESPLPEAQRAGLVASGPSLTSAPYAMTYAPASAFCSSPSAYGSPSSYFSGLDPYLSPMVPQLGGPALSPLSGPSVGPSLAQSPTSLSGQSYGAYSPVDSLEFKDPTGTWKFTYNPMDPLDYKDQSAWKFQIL
ETV5, sequence (P41161 whole entry): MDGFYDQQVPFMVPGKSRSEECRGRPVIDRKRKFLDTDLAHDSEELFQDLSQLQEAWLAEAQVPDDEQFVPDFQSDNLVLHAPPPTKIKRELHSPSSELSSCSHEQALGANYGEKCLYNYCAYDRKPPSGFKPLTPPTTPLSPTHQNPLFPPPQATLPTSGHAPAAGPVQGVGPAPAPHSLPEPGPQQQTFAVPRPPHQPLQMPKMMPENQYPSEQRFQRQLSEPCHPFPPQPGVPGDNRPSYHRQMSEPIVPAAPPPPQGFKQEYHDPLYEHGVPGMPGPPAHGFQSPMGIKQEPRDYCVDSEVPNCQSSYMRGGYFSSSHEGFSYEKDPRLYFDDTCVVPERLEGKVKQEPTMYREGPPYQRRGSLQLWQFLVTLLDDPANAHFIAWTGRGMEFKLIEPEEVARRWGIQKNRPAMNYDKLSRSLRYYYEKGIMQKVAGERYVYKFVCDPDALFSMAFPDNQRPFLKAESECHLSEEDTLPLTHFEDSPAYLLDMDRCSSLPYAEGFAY
ELF4, sequence (Q99607 whole entry): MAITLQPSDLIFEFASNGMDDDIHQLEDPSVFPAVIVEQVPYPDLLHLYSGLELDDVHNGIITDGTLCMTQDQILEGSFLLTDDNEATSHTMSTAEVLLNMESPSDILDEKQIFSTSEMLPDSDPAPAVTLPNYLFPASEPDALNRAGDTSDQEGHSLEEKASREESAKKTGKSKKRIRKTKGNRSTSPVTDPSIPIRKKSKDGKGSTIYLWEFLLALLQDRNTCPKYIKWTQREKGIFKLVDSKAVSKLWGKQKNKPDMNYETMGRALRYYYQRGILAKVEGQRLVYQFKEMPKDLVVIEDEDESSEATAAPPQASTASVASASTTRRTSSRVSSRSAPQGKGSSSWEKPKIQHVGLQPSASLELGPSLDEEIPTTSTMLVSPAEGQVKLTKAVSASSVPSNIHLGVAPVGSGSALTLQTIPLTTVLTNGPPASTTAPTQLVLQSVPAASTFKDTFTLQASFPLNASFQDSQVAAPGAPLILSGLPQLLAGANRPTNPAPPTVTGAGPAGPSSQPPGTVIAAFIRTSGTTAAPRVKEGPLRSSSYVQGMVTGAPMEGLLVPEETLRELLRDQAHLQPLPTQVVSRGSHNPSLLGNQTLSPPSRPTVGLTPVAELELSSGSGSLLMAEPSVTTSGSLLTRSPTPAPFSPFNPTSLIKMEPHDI
HSF1, sequence (Q00613 whole entry): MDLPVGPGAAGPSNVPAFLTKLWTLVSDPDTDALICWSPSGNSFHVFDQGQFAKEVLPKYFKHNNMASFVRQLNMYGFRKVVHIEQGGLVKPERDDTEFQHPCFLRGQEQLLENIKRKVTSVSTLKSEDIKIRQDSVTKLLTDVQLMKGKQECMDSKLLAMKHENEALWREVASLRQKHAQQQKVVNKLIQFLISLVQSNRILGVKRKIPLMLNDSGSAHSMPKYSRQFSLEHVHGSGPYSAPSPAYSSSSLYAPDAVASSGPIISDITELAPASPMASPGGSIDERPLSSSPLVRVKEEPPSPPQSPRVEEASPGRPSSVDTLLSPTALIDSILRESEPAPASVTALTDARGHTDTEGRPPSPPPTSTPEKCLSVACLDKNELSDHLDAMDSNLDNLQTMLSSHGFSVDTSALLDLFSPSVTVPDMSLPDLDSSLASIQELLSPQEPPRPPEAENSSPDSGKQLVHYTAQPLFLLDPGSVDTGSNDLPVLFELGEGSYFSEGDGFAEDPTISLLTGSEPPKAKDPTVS
ETV1, sequence (P50549 whole entry): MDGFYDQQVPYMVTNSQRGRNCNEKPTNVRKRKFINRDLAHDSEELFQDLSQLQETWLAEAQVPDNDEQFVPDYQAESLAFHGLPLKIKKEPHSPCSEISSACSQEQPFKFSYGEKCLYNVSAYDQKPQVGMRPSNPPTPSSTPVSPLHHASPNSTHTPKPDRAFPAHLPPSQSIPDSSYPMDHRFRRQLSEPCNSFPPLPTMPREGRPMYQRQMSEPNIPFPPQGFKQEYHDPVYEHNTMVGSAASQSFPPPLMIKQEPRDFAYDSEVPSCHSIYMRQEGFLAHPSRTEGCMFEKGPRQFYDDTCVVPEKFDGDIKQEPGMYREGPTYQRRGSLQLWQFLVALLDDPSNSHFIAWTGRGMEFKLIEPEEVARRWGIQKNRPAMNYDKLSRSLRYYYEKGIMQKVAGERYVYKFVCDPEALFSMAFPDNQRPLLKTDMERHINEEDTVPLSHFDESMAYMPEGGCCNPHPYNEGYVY

For the sequence CGCGCT, the binding signal in the assay with FEV is 1.11 fold enrichment (6-mer frequency, TF over GST control); in the assay with ETV5, 1.17 fold enrichment (6-mer frequency, TF over GST control); in the assay with HSF1 it was 1.11 fold enrichment (6-mer frequency, TF over GST control); with SPIC it was 1.31 fold enrichment (6-mer frequency, TF over GST control); in the assay with ELF4 it was 1.2 fold enrichment (6-mer frequency, TF over GST control); in the assay with ELK4 it was 1.21 fold enrichment (6-mer frequency, TF over GST control). In addition, the binding signal in the assay with ETV2 was 1.11 fold enrichment (6-mer frequency, TF over GST control); with ELF3 it was 1.05 fold enrichment (6-mer frequency, TF over GST control); with CRX it was 1.06 fold enrichment (6-mer frequency, TF over GST control); in the assay with ETV1, 1.15 fold enrichment (6-mer frequency, TF over GST control); with ERF, 1.44 fold enrichment (6-mer frequency, TF over GST control); with ETV3L, 1.18 fold enrichment (6-mer frequency, TF over GST control). Further, the binding signal with ETS2 was 1.25 fold enrichment (6-mer frequency, TF over GST control); with SPDEF, 1.14 fold enrichment (6-mer frequency, TF over GST control); with ETV7 it was 1.14 fold enrichment (6-mer frequency, TF over GST control); with ELF5 it was 1.11 fold enrichment (6-mer frequency, TF over GST control); in the assay with ETV3, 1.17 fold enrichment (6-mer frequency, TF over GST control); in the assay with ETV6 it was 1.15 fold enrichment (6-mer frequency, TF over GST control).

(Values after article PMC7862700, “An all-to-all approach to the identification of sequence-specific readers for epigenetic DNA modifications on cytosine”.)
